This is an account of results in PubChem BioAssay (NCATS).

Common to all, as to experiment: qHTS profiling for inhibitors of Plasmodium falciparum proliferation (AID 504749); also: nearly all actives have a fitted effect of over 60% in size
Holding throughout (conditions): P. falciparum in erythrocytes, SYBR Green DNA, 72 h; series mostly up to 28.7 µM
On the technique in general: Quantitative high-throughput screening tests each substance at several concentrations.

The subject of one experiment is CP191. The method in brief: (§1)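 Three-day growth assay of blood-stage parasites in erythrocytes (0.3% parasitemia, 2.5% hematocrit) at 37 C, 5% CO2, quantified by SYBR Green DNA staining after overnight detergent lysis.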
The subject of a further experiment is CP192. The method in brief: as §1
Another experiment relates to CP194. The gist of the method:
as §1

For the next experiment, the system named is CP201. The gist of the method:
as §1

Another experiment deals with CP211. The method in brief: as §1
In the next experiment the test system is CP215. The gist of the method: as §1
The next experiment concerns CP217. The gist of the method:
as §1

For the next experiment, the system named is CP237. The gist of the method:
as §1

Another experiment concerns CP238. The gist of the method: as §1
In another experiment the test system is CP247. The gist of the method: as §1
In the next experiment the test system is CP250. The gist of the method: as §1
A further experiment relates to CP252. The method in brief:
as §1

The next experiment deals with CP256. The gist of the method: as §1
The subject of the next experiment is CP260. The method in brief:
as §1

Another experiment deals with CP262. The gist of the method:
as §1

The test system of another experiment is CP265. The gist of the method: as §1
The subject of the next experiment is CP266. The gist of the method: as §1
Another experiment concerns CP268. The gist of the method:
as §1

The test system of the next experiment is CP269. The gist of the method:
as §1

A further experiment deals with CP203. The method in brief:
as §1

Results filed as inconclusive are left out. Unmarked numbers belong to inactive results. Active and inactive are the calls of the source. Calls follow the shape of the dose curve; as a rule, active = well fitted inhibition curve with a large enough effect; inconclusive = small, poorly fitted or top-dose-only effect; inactive = flat fitted curve, though single readings scatter.
Potency is read from the fitted curve at half-maximal effect.

In the case of `O=c1oc2ccccc2c(O)c1Cc1c(O)c2ccccc2oc1=O`, the Potency result in the experiment on CP191, in the experiment with CP192, in the experiment on CP194, in the experiment on CP201, with CP211 and in the experiment with CP215 was “inactive” each time. The Potency entry in the experiment on CP217, in the experiment on CP237, in the experiment on CP238, with CP247, in the experiment with CP250 and in the experiment with CP252 was “inactive” throughout. Further, the Potency result with CP256, in the experiment on CP260, in the experiment with CP262, in the experiment with CP265, in the experiment on CP268 and with CP269 was “inactive” throughout. The result with CP266 was inactive.

As for `Clc1ccc2c(c1)C(c1ccccc1)=NCc1nncn1-2`, the Potency result with CP191, in the experiment with CP192, in the experiment on CP194, in the experiment with CP201, in the experiment on CP203 and in the experiment with CP211 was “inactive” each time. Further, the Potency result with CP215, in the experiment on CP217, in the experiment with CP237, in the experiment with CP238, with CP247 and in the experiment on CP250 was “inactive” in each case. In addition, the Potency entry in the experiment with CP252, with CP256, in the experiment with CP260, in the experiment with CP262, in the experiment with CP265 and in the experiment with CP268 was “inactive” in each case. For the same molecule, the Potency entry with CP269 is “inactive”. Besides, the outcome in the experiment on CP266 was inactive.

Regarding `COC(=O)C(c1ccccc1)C1CCCCN1` (centres undefined), the Potency result in the experiment on CP191, in the experiment on CP192, with CP201, in the experiment with CP211, in the experiment on CP215 and in the experiment on CP217 was “inactive” each time. Moreover, the Potency result with CP238, with CP247, in the experiment with CP250, in the experiment on CP252, in the experiment on CP256 and in the experiment with CP260 was “inactive” each time. Besides, the Potency result with CP265, in the experiment with CP268 and in the experiment with CP269 was “inactive” in each case. The Potency with CP237 was 12.6 µM (active). Also, in the experiment on CP266, the outcome was inactive.

Consider `CNC(C)(C)Cc1ccccc1`, for which the Potency result with CP191, with CP194, in the experiment with CP201, in the experiment on CP211, in the experiment with CP215 and in the experiment with CP217 was “inactive” in each case. For the same molecule, the Potency result in the experiment with CP238, in the experiment with CP247, in the experiment with CP250, in the experiment on CP252, with CP256 and in the experiment with CP260 was “inactive” in each case. In addition, the Potency result with CP262, in the experiment with CP265, in the experiment with CP268 and in the experiment on CP269 was “inactive” in each case. Further, the outcome with CP266 was inactive.

In the case of `CCC1(CC)C(=O)C=CNC1=O`, the Potency result in the experiment with CP191, in the experiment on CP192, in the experiment on CP194, in the experiment on CP201, with CP211 and in the experiment with CP215 was “inactive” each time. In addition, the Potency entry with CP217, in the experiment with CP237, with CP238, with CP250, in the experiment with CP252 and with CP256 was “inactive” each time. Besides, the Potency entry in the experiment with CP260, in the experiment on CP262, in the experiment on CP265, in the experiment on CP268 and in the experiment with CP269 was “inactive” in each case.

As for `COP(=S)(OC)SCN1C(=O)c2ccccc2C1=O`, the Potency result in the experiment with CP191, in the experiment on CP192, in the experiment on CP194, with CP201, with CP211 and in the experiment on CP215 was “inactive” throughout. Moreover, the Potency result with CP217, in the experiment with CP237, in the experiment with CP238, in the experiment on CP250, with CP252 and in the experiment with CP256 was “inactive” each time. Also, the Potency entry with CP260, in the experiment on CP262, in the experiment with CP265, with CP268 and in the experiment on CP269 was “inactive” throughout.

For `CC(C)(C)NCC(O)c1ccccc1Cl` (centres undefined), the Potency result in the experiment with CP191, in the experiment with CP192, with CP201, in the experiment with CP211, in the experiment on CP250 and in the experiment with CP256 was “inactive” each time. The Potency entry in the experiment on CP262, in the experiment with CP265, with CP268 and with CP269 was “inactive” each time. Further, the Potency with CP237 is 8.91 µM (active).

With `COc1c2c(cc3c1OCO3)CCN(C)C2`, the Potency entry in the experiment with CP191, in the experiment with CP192, in the experiment with CP194, in the experiment with CP201, with CP215 and with CP217 was “inactive” in each case. Further, the Potency result with CP237, with CP238, in the experiment on CP247, in the experiment on CP250, with CP252 and in the experiment on CP256 was “inactive” each time. Also, the Potency entry with CP260, in the experiment with CP262, in the experiment with CP265, in the experiment on CP268 and in the experiment with CP269 was “inactive” each time. In the experiment on CP266, the call was inactive.

For `O=C1c2ccccc2C(=O)C1C(=O)C(c1ccccc1)c1ccccc1`, the Potency entry in the experiment with CP191, in the experiment on CP192, with CP194, with CP203, in the experiment on CP211 and in the experiment on CP215 was “inactive” each time. In addition, the Potency result in the experiment with CP217, in the experiment on CP237, in the experiment with CP238, in the experiment on CP247, in the experiment on CP250 and with CP252 was “inactive” throughout. Also, the Potency result in the experiment on CP256, in the experiment with CP262, with CP265, in the experiment with CP268 and in the experiment with CP269 was “inactive” throughout. Moreover, in the experiment on CP266, the result was inactive.

`CC(C)(C)NCC(O)c1cc(Cl)c(N)c(C(F)(F)F)c1` (centres undefined): the Potency was 4.47 µM (active) with CP191; 11.2 µM (active) in the experiment on CP217; 7.08 µM (active) with CP237; 8.91 µM (active) in the experiment with CP238; 10 µM (active) in the experiment on CP247; 10 µM (active) with CP250. For the same molecule, the Potency in the experiment with CP252 is 8.91 µM (active); with CP256, 11.2 µM (active); in the experiment with CP260, 12.6 µM (active); in the experiment with CP265, 8.91 µM (active). Also, the Potency result in the experiment with CP192 and in the experiment on CP201 was “inactive” throughout. The call in the experiment with CP266 was inactive.

`COc1ccc2c(c1OC)C(=O)O[C@H]2[C@@H]1c2cc3c(cc2CCN1C)OCO3`: the Potency result in the experiment with CP192, in the experiment on CP194, in the experiment with CP201, in the experiment on CP203, in the experiment on CP211 and with CP215 was “inactive” in each case. Further, the Potency result in the experiment on CP262, with CP268 and in the experiment with CP269 was “inactive” in each case. In the experiment on CP266, the result was inactive.

On to `NC(=O)c1cc([N+](=O)[O-])cc([N+](=O)[O-])c1`, for which the Potency result in the experiment on CP192, with CP194, in the experiment on CP201, with CP215, in the experiment on CP238 and in the experiment on CP256 was “inactive” throughout. In addition, the Potency entry with CP268 was “inactive”. The result with CP266 was inactive.

On to `Cc1nnc2n1-c1ccc(Cl)cc1C(c1ccccc1)=NC2`, for which the Potency entry with CP191, in the experiment on CP192, in the experiment with CP194, in the experiment on CP201, in the experiment on CP211 and with CP215 was “inactive” in each case. The Potency result with CP217, in the experiment with CP237, in the experiment on CP238, in the experiment on CP247, in the experiment on CP250 and in the experiment with CP252 was “inactive” throughout. In addition, the Potency result in the experiment on CP260, in the experiment on CP262, in the experiment with CP265, in the experiment with CP268 and in the experiment on CP269 was “inactive” in each case. For the same molecule, in the experiment on CP266, the molecule was classed as inactive.

For `CCCCCCC(=O)CCCCCC/C=C/C[C@@H](O)[C@H](O)[C@@](N)(CO)C(=O)O`, the Potency entry in the experiment on CP191, in the experiment with CP192, in the experiment on CP194, in the experiment with CP201, in the experiment on CP211 and with CP215 was “inactive” in each case. In addition, the Potency entry with CP217, in the experiment on CP237, in the experiment with CP238, in the experiment on CP247, in the experiment on CP252 and in the experiment on CP256 was “inactive” in each case. Besides, the Potency entry in the experiment with CP260, in the experiment with CP262, in the experiment with CP265, in the experiment on CP268 and with CP269 was “inactive” each time. In addition, the result in the experiment on CP266 was inactive.

As to `O=C(Nc1ccc(Br)cc1)c1cc(Br)cc(Br)c1O`, the Potency entry in the experiment on CP191, with CP192, in the experiment on CP194, in the experiment with CP201, in the experiment on CP211 and in the experiment with CP215 was “inactive” each time. Besides, the Potency entry with CP217, in the experiment on CP237, with CP238, in the experiment with CP247, with CP250 and with CP252 was “inactive” each time. Moreover, the Potency result in the experiment with CP256, in the experiment on CP260, with CP265, in the experiment with CP268 and with CP269 was “inactive” throughout. In addition, the result with CP266 was inactive.

Consider `Clc1ccc(C(c2ccc(Cl)cc2)C(Cl)(Cl)Cl)cc1`, for which the Potency entry in the experiment on CP192, with CP201, in the experiment on CP211, with CP217, in the experiment with CP238 and with CP247 was “inactive” throughout. Besides, the Potency entry with CP250, in the experiment on CP252, in the experiment with CP256, in the experiment with CP260, in the experiment with CP262 and with CP265 was “inactive” in each case. For the same molecule, the Potency entry in the experiment on CP268 and with CP269 was “inactive” in each case. For the same molecule, the outcome in the experiment with CP266 was inactive.
